# Assay results published in PubChem BioAssay (NCI).
# The panel holds about 83,000 compounds, 20% with a hit somewhere; the sample as a whole holds those more often.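 Testing used 96-well plates and a 48-hour single-concentration exposure. Example: -40 means 40% of the starting cells died.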 Values without a mark were called inactive. Active and inactive are the calls of the source. How the source made its calls: active means growth percent below 10; inactive means the rest.
# How the values were obtained:
# Test in all cases: NCI-60 one-dose screen, 48 h (100 = growth as untreated, 0 = no growth, -100 = all killed)
# Conditions in all cases: 10 µM unless noted
# RPMI-8226 leukemia = system: RPMI-8226 leukemia
# OVCAR-8 ovarian = system: OVCAR-8 ovarian
# OVCAR-5 ovarian = system: OVCAR-5 ovarian
# OVCAR-4 ovarian = system: OVCAR-4 ovarian
# SK-OV-3 ovarian = system: SK-OV-3 ovarian
# IGROV1 ovarian = system: IGROV1 ovarian
# OVCAR-3 ovarian = system: OVCAR-3 ovarian
# HS 578T breast = system: HS 578T breast
# NCI/ADR-RES ovarian = system: NCI/ADR-RES ovarian
# T-47D breast = system: T-47D breast
Compound,growth (RPMI-8226 leukemia),growth (OVCAR-8 ovarian),growth (OVCAR-5 ovarian),growth (OVCAR-4 ovarian),growth (SK-OV-3 ovarian),growth (IGROV1 ovarian),growth (OVCAR-3 ovarian),growth (HS 578T breast),growth (NCI/ADR-RES ovarian),growth (T-47D breast)
O=c1oc2ccc(Br)cc2c(=O)n1-c1ccc(Cl)cc1F,-25.5% (active),9.88% (active),23.5%,15.1%,1.82% (active),15.7%,7.85% (active),-5.24% (active),8.34% (active),-1.08% (active)
Cc1c(C(=O)OCCO)cc(-c2ccc(Cl)cc2)n1-c1ccc(Cl)cc1Cl,84.9%,83.8%,84.1%,97.3%,72.7%,90.2%,91.9%,81.3%,77.1%,62%
COc1cc(/C=C/C(=O)c2c(C)nc3ccccc3c2/C=C/c2ccccc2)cc(OC)c1OC,-27.3% (active),11.6%,7.55% (active),40.8%,59.3%,2.87% (active),-35.9% (active),24.7%,8.09% (active),13.3%
CC(C)C[C@H](C(=O)N[C@H](C(N)=O)C(C)C)N1CC=CCN(OCc2ccccc2)S1(=O)=O,98.7% [2.5 µM],95.2% [2.5 µM],95.2% [2.5 µM],109% [2.5 µM],88.3% [2.5 µM],107% [2.5 µM],112% [2.5 µM],107% [2.5 µM],95.6% [2.5 µM],95.7% [2.5 µM]
OC(c1ccccc1)c1nnc(SCc2ccccc2)n1Cc1ccccc1 (stereo not drawn),72.5%,98.8%,92.8%,81.6%,90%,93.7%,103%,94%,92.8%,85.2%
O=c1oc2ccc(I)cc2c(=O)n1-c1ccc(Br)cc1F,-26.2% (active),8.2% (active),20.7%,17.1%,-9.81% (active),16.3%,5.84% (active),-4.87% (active),7.59% (active),-7.37% (active)
COc1ccc(C2c3ccc4ccccc4c3Oc3ncn(CCCn4ccnc4)c(=N)c32)cc1OC (stereo not drawn),36.1%,67.8%,67.5%,58.9%,76.1%,72.8%,61.3%,83.9%,67.8%,72.4%
COc1cc(OC)cc(N2C(=O)N(Cc3ccc(C(C)(C)C)cc3)c3ccccc3S2(=O)=O)c1,34.6%,96%,86.2%,81.8%,93.4%,86.4%,92.2%,–,73.2%,81.1%
COc1ccc(-c2cn[nH]c2-c2ccc(OC)c(O)c2)cc1,77.5%,88.4%,99.1%,90.2%,86.8%,77.2%,81.1%,–,49.2%,73.6%
CC(=O)SC1CC(=O)C=C2CCC3C4CCC(=O)OC4(C)CCC3C21C (stereo not drawn),103%,98.9%,99.7%,122%,113%,147%,106%,114%,110%,122%
COc1nccc2cc3c(=O)n4c(cc5ccccc54)c(=O)n3c12,95.7%,111%,107%,97.3%,102%,66.9%,103%,106%,100%,68.4%
COc1ccc(Cn2cc(Cn3cc(C=C4C(=O)NC(=O)NC4=O)c4ccccc43)nn2)cc1,83.8%,87.6%,71.7%,82.4%,75.3%,94.3%,88.9%,82.6%,84.1%,64.3%
